These results are taken from PubChem BioAssay (EPA / NIEHS).

Inconclusive results are not listed. Calls of active or inactive are those of the source. The calls were made as follows: active = hit-call score of the fitted dose curve at least 0.9, where 1 is the maximum; inconclusive = response in the unintended direction; inactive = score below 0.9.

Read-out in the assay: ABC Transporter (ABCB1), ABCB1 (gene 5243)
Nature of the assay: CLD_ABCB1_6hr: CellzDirect (CLD) Gene Expression Assay for ABC Transporter (ABCB1) at 6 hours (AID 2283659).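 Also: hits raise ABCB1 transcript above the DMSO vehicle baseline.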 How it is done:
CLD_6hr is a cell-based, multiplexed-readout assay that uses hepatocyte, a human liver primary cell, with measurements taken at 6 hours after chemical dosing in a 96-well plate.CLD_ABCB1_6hr is one of 16 assay component(s) measured or calculated from the CLD_6hr assay. It is designed to make measurements of mRNA induction, a form of inducible reporter, as detected with chemiluminescence signals by Quantitative Nuclease Protection Assay (qNPA) technology.Data from the assay component CLD_ABCB1_6hr was analyzed at the endpoint, CLD_ABCB1_6hr, in the positive analysis fitting direction relative to DMSO as the negative control and baseline of activity. Using a type of inducible reporter, gain-of-signal activity can be used to understand changes in the reporter gene as they relate to the gene ABCB1. Furthermore, this assay endpoint can be referred to as a primary readout. To generalize the intended target to other relatable targets, this assay endpoint is annotated to the transporter intended target family, where subfamily is ABC transporter.
Human hepatocyte cultures were treated daily for two consecutive days with fresh dosing solutions containing appropriate concentrations of the 320 ToxCast chemicals (chemical identities were blinded to CellzDirect and other ToxCast collaborators), vehicle control (0.2% DMSO), and positive control inducers as summarized in Table 1. Due to the large number of treatment groups and chemicals examined, the ToxCast chemicals were divided into two groups (spanning two independent cultures of hepatocytes from separate donor preparations (Hu778: ToxCast plates 1 and 2; Hu776: ToxCast plates 3 and 4). Each preparation of human hepatocyte cultures was treated with respective vehicle control, medium only control, set of six positive controls/reference chemicals for the five hepatic receptor pathways, and a subset of eight of the ToxCast chemicals (indoxacarb, pyrithiobac-sodium, norflurazon, cyhalofop-butyl, methomyl, thiram, acetochlor, and propiconazole). These replicate data, coupled with internal replicates designed within the blinded ToxCast chemical library, provided additional data to evaluate interindividual differences between hepatocyte preparations and their potential impact on chemical profiles.Cell morphology and integrity were evaluated using phase-contrast microscopy as an indicator of hepatocyte cell health (Tyson & Green, 1987). Cultures for each treatment group (i.e., media, vehicle [0.2% DMSO], positive control inducers [multiple concentrations], and the ToxCast chemicals [multiple concentrations]) were observed and cell morphology was assessed relative to vehicle control cultures at each harvest time point (0, 6, 24, or 48 h). […] Images were evaluated at the conclusion of the study to assess changes in cell integrity and account for the effects of chemical exposure on uncharacteristic changes in concentration-dependent gene expression profiles. The results from these determinations of apparent cytotoxicity were annotated (yes/no) alongside the corresponding qNPA data for reference.At the conclusion of each treatment period, hepatocyte cultures (96-well) were washed with 1 volume of HBSS, lysed by addition of 25 ul ArrayPlate lysis buffer (HTG, Tucson, AZ), and 70 ul/well of Denaturation Oil, denatured by incubation at 95C for 10 min, and frozen at approximately -70C until analysis by nuclease protection assay (qNPA) (Roberts et al., 2007). For qNPA analysis, cell lysates were thawed at 50C for approximately 30 min, qNPA probes were added, and samples were incubated at 95C for 10 min to begin the detection process by denaturing the target RNA, dissociating the duplexes and secondary structure hybridization. At the conclusion of the hybridization period, S1 nuclease reagent was added to each sample to digest all nonprotected nucleotides at 50C for 60-90 min. […]
With `COCCO`, the compound was classed as inactive.

Regarding `CCOC(=O)[C@H](C)Oc1ccc(Oc2nc3ccc(Cl)cc3o2)cc1`, the call was inactive.

In the case of `CC(C)(c1ccc(O)cc1)c1ccc(O)cc1`, the call was inactive.

Regarding `COC(=O)c1ccc(CNS(C)(=O)=O)cc1S(=O)(=O)NC(=O)Nc1nc(OC)cc(OC)n1`, the call was inactive.

Turning to `C=CCOC(Cn1ccnc1)c1ccc(Cl)cc1Cl` (stereo not given), the result was inactive.

Take `CCCCCOC(=O)COc1cc(N2C(=O)C3=C(CCCC3)C2=O)c(F)cc1Cl`: the outcome was inactive.

Take `N#CSCSc1nc2ccccc2s1`: the call was inactive.

Regarding `COc1c(Cl)ccc(Cl)c1C(=O)O`, the compound was called inactive.

`C#CCOC(=O)[C@@H](C)Oc1ccc(Oc2ncc(Cl)cc2F)cc1`: the result was inactive.

`CCC(C)OC(=O)N1CCCCC1CCO` (stereo not given): the compound was called inactive.

Regarding `CCCCC(CC)COC(=O)c1ccccc1C(=O)O` (stereo not given), the result was inactive.

For the compound `CCN(CC)C(=O)c1cccc(C)c1`, the call was inactive.

For `CCC(O)=C1C(=O)CC(C(=O)O)CC1=O` (stereo not given), the outcome was inactive.

Turning to `CCOC(=O)C(C)Oc1ccc(Oc2nc3ccc(Cl)cc3o2)cc1` (stereo not given), the call was inactive.

In the case of `CCCN(CCC)c1c([N+](=O)[O-])cc(C(F)(F)F)c(N)c1[N+](=O)[O-]`, the compound was classed as inactive.

Regarding `CCOC(=O)COc1cc(-n2ncc(C(F)(F)F)c(C)c2=O)c(F)cc1Cl`, the compound was classed as inactive.

On to `CCCCCCC(C)OC(=O)COc1nc(F)c(Cl)c(N)c1Cl` (stereo not given), for which the result was inactive.

Consider `COc1nc(C)nc(NC(=O)NS(=O)(=O)c2ccccc2OCCCl)n1`, for which the outcome was inactive.

For the compound `CCCN(CCC)C(=O)SCC`, the compound was called inactive.

On to `S=C(S)NCCNC(=S)S.[Mn+2].[S-]C([S-])=NCCN=C([S-])[S-].[Zn+2]`, for which the compound was called inactive.

With `CSC(=O)c1cccc2nnsc12`, the compound was called inactive.

For the compound `CCOC(=O)NCCOc1ccc(Oc2ccccc2)cc1`, the call was inactive.

As to `COC(=O)CSc1cc(N=c2sc(=O)n3n2CCCC3)c(F)cc1Cl`, the compound was classed as inactive.

`c1ccc2[nH]c(-c3cscn3)nc2c1`: the outcome was inactive.

Consider `CCCOC(=O)NCCCN(C)C`, for which the outcome was inactive.

In the case of `CCNc1nc(N)nc(Cl)n1`, the result was inactive.

`CCCOC(=O)c1ccc(C(=O)OCCC)nc1`: the compound was classed as inactive.

Consider `Oc1ccc(C(c2ccc(O)cc2)C(Cl)(Cl)Cl)cc1`, for which the outcome was inactive.

For `COC(=O)c1ccccc1C(=O)O`, the result was inactive.

Regarding `CCCCOC(=O)[C@@H](C)Oc1ccc(Oc2ccc(C(F)(F)F)cn2)cc1`, the compound was called inactive.

`CCCCC(CC)CN1C(=O)C2C3C=CC(C3)C2C1=O` (stereo not given): the result was inactive.

As to `COC(=O)c1ccc(I)cc1S(=O)(=O)NC(=O)Nc1nc(C)nc(OC)n1`, the result was inactive.

On to `CC(C)(C)[C@@H](O)[C@@H](Cc1ccc(Cl)cc1)n1cncn1`, for which the compound was classed as inactive.

Consider `CN(C)C(=O)Nc1ccc(Cl)c(Cl)c1`, for which the result was inactive.

As for `O=C(Nc1ccc([N+](=O)[O-])cc1Cl)c1cc(Cl)ccc1O`, the result was inactive.
